ChEMBL document CHEMBL3988442, “University of Dundee, Small-Polar-MMV Screening Library” (2021)
For some assays here: Measured potencies and affinities stand elsewhere.

Legend:
Parameters in all cases: scale not given: direction of the effect not stated beside the values
[1] = biological target: Protein translocase subunit SecA (Escherichia coli (strain K12)) (UniProt P10408); test: Assay to Identify E. coli SecA ATPase Inhibitors; type: functional; conditions: 30 µM
[2] = biological target: T1, Ubiquitin-activating enzyme e1, putative (Leishmania donovani (strain BPK282A1)) (UniProt E9BSI1); test: Leishmania donovani Ubiquitin Activating Enzyme (LdE1); type: functional; conditions: 30 µM
T1 sequence (whole entry): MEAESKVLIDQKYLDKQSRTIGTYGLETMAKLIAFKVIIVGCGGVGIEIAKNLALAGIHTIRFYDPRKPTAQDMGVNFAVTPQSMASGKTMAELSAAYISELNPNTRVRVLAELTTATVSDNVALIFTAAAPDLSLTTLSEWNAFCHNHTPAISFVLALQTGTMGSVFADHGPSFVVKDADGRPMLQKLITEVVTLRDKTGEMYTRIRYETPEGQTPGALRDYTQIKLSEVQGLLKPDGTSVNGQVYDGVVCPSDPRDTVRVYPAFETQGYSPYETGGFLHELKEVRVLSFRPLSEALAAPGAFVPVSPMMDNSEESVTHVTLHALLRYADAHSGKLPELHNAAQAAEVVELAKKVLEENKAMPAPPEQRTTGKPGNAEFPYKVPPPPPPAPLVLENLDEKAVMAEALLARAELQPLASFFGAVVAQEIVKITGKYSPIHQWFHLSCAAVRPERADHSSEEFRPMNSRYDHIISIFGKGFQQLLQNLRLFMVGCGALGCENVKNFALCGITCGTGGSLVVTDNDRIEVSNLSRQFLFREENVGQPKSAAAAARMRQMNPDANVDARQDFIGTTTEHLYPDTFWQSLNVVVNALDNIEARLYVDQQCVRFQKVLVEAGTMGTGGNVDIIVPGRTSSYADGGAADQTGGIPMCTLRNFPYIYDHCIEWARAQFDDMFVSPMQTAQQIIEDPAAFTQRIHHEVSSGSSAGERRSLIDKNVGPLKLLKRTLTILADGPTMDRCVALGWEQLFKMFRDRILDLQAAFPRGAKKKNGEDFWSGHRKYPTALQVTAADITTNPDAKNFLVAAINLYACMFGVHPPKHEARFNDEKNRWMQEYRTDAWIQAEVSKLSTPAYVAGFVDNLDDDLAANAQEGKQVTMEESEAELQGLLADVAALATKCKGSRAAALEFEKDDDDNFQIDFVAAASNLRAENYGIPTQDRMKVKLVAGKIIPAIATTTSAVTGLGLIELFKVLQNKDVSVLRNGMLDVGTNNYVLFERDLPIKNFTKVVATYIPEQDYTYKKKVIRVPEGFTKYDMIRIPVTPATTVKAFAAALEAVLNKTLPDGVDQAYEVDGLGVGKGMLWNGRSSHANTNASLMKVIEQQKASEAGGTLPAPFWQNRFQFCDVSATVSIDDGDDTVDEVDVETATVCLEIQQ

[3] = biological target: AMP-activated protein kinase, AMPK (Homo sapiens) (UniProt P54646+O43741+P54619+Q9UGJ0+Q9Y478+Q13131+Q9UGI9); test: AMP-dependent Kinase enzyme assay. An in vitro enzyme assay that detects ADP turnover that is directly proportional to AMPK activity. This uses naive AMPK that is activated during the assay with MK-8722; type: functional; conditions: 30 µM
[4] = biological target: Sialic acid-binding Ig-like lectin 9 (Homo sapiens) (UniProt Q9Y336); test: Hs-Siglec9 ALPHAscreen SOP 20170721; conditions: 10 µM
Trypanosoma cruzi = test: Trypanosoma cruzi phosphomannomutase and mannose-1-phosphate guanylyltransferase assay; type: functional; conditions: 10 µM
[5] = biological target: T2, Arginase-2, mitochondrial (Homo sapiens) (UniProt P78540); test: in vitro enzyme assay to detect the production of urea directly proportional to the activity of Arginase II; type: functional; conditions: 33.3 µM; also: in the data most compounds retested in dose-response had high values
T2 sequence (whole entry): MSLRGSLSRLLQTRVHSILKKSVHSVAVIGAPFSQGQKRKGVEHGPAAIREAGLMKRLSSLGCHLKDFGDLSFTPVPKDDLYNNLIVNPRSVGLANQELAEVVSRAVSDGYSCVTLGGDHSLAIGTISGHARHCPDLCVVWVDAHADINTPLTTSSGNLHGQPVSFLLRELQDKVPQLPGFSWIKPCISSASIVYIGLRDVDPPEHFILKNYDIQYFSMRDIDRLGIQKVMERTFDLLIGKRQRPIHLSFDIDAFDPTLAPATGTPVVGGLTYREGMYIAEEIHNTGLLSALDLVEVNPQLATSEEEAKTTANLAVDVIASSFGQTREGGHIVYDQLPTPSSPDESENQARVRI

[6] = biological target: T3, Proteasome subunit beta (Trypanosoma cruzi) (UniProt O96673); test: Trypanosoma cruzi proteasome chymotrypsin-like activity (TcProtChymo) assay.; also: in the data most compounds retested in dose-response had high values; type: functional; conditions: 9.37 µM
T3 sequence (whole entry): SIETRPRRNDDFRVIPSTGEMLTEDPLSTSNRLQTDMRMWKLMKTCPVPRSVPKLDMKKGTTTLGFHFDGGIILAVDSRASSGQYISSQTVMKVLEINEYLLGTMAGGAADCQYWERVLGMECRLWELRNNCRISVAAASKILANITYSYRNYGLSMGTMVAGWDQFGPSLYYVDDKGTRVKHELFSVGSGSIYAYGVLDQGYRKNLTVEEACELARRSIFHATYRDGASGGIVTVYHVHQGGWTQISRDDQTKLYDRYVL

Homo sapiens = species on record: Homo sapiens; test: To identify inhibition of the IFN signalling (Jak-Stat) pathway via expression of an eGFP reporter gene under the control of an IFN-stimulated response element (ISRE) containing MxA promoter.; type: functional; conditions: 30 µM
[7] = biological target: T4, Tyrosyl-tRNA synthetase, putative (Trypanosoma cruzi (strain CL Brener)) (UniProt Q4DSP6); test: Trypanosoma cruzi tyrosyl tRNA synthetase (TcYRS) _High Tyrosine SOP; type: functional; conditions: 30 µM; also: in the data most compounds retested in dose-response had high values
T4 sequence (whole entry): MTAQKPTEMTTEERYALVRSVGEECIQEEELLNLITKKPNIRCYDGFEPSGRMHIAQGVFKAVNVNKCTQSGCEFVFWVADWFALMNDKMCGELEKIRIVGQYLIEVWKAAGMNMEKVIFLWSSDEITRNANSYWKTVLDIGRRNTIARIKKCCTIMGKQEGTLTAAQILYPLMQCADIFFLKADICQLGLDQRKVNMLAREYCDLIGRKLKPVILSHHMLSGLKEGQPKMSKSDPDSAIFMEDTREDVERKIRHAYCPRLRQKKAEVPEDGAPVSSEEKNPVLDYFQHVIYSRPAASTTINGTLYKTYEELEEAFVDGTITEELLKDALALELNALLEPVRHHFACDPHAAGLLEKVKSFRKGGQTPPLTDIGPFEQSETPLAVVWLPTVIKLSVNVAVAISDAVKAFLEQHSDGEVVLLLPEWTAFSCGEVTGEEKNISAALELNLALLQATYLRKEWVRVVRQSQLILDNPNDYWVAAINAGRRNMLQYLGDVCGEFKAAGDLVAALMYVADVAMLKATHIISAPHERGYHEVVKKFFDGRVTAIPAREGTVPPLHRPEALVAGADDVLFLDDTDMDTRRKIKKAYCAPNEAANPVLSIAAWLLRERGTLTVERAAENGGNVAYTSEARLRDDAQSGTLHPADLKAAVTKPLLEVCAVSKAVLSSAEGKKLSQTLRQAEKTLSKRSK

[8] = biological target: T4, Tyrosyl-tRNA synthetase, putative (Trypanosoma cruzi (strain CL Brener)); test: Trypanosoma cruzi tyrosyl tRNA synthetase (TcYRS) SOP; type: functional; conditions: 30 µM
[9] = biological target: Chromo domain-containing protein 1 (Saccharomyces cerevisiae (strain ATCC 204508 / S288c) (Baker's yeast)) (UniProt P32657); test: ScCHD-1 Enzyme Inhibition Assay; type: functional; conditions: 30 µM; also: in the data most compounds retested in dose-response had high values
Sequence of Chromo domain-containing protein 1 (Saccharomyces cerevisiae (strain ATCC 204508 / S288c) (Baker's yeast)) (P32657 whole entry, the tested form may be a part): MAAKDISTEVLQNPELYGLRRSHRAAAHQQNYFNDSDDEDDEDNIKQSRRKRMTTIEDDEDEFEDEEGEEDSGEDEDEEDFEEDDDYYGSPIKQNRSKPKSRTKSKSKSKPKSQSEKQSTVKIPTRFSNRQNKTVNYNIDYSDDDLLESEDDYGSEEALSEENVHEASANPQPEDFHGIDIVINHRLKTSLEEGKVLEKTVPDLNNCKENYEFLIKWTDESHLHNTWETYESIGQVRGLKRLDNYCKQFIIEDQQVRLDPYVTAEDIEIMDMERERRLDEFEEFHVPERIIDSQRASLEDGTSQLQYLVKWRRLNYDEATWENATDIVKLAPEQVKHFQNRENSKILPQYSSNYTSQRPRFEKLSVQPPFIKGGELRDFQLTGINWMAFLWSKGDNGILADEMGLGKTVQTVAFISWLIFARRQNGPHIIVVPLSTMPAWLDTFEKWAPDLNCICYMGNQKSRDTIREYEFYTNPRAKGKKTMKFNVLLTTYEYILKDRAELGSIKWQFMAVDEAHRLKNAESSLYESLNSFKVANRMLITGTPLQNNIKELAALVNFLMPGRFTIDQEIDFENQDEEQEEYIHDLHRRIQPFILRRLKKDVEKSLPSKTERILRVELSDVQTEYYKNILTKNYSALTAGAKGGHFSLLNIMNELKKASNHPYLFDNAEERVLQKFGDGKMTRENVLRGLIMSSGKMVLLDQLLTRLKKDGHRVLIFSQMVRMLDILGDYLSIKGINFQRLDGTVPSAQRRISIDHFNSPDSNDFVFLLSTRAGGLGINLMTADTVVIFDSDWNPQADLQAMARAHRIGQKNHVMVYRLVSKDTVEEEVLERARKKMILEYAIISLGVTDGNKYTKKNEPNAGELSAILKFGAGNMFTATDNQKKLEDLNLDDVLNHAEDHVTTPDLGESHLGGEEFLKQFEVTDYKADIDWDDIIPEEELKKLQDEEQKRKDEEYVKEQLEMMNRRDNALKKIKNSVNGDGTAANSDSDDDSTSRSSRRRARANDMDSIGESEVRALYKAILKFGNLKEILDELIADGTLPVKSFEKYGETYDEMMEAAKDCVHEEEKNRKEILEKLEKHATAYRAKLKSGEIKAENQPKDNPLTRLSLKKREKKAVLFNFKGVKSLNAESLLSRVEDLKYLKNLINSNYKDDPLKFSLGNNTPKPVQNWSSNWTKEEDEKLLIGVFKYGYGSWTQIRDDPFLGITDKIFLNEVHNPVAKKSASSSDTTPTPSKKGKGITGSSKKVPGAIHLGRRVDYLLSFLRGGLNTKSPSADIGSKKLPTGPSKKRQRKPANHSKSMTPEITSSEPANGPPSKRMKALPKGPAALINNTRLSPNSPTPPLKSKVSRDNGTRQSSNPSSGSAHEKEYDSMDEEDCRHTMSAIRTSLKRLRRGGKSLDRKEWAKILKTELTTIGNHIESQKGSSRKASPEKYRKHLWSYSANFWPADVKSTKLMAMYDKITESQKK

Sequence of Sialic acid-binding Ig-like lectin 9 (Homo sapiens) (Q9Y336 whole entry): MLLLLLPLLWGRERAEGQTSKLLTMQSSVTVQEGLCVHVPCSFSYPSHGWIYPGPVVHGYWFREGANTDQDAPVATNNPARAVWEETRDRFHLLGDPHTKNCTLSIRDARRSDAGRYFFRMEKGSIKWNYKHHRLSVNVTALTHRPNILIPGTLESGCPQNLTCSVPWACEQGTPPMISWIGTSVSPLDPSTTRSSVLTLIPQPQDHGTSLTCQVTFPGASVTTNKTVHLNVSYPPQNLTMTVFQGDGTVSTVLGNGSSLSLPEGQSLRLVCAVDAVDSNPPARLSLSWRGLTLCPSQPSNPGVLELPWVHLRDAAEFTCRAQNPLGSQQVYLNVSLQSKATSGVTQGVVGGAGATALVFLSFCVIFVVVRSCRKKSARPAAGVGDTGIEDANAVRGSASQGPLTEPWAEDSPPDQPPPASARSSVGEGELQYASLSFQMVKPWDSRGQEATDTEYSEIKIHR
Sequence of Protein translocase subunit SecA (Escherichia coli (strain K12)) (P10408 whole entry): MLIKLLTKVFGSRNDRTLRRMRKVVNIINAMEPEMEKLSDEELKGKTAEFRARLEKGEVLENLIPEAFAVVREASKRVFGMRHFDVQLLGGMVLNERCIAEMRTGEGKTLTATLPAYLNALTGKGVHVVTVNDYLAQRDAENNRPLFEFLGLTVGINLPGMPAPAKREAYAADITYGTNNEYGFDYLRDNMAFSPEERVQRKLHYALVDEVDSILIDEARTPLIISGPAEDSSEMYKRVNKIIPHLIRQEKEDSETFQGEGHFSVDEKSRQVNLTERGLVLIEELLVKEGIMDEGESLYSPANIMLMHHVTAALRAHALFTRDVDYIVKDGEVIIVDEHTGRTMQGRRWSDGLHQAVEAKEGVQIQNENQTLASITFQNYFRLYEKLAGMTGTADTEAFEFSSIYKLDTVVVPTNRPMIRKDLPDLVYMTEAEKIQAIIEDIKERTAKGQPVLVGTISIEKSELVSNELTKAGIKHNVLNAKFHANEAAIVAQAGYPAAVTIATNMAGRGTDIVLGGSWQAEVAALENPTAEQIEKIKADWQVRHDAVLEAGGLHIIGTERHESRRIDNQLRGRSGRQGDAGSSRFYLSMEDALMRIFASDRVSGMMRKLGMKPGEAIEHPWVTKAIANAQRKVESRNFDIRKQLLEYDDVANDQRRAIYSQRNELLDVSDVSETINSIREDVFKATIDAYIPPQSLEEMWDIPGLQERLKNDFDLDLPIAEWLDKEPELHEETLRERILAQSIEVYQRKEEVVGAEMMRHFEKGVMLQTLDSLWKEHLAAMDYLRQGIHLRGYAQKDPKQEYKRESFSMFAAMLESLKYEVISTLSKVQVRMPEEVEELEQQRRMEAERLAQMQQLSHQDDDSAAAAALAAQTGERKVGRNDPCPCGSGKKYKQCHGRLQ

SMILES	Percent Effect [1] [%]	Percent Effect [2] [%]	Percent Effect [3] [%]	Percent Effect [4] [%]	Percent Effect (Trypanosoma cruzi) [%]	Percent Effect [5] [%]	Percent Effect [6] [%]	Percent Effect (Homo sapiens) [%]	Percent Effect [7] [%]	Percent Effect [8] [%]	Percent Effect [9] [%]
O=C(Cc1ccc2c(c1)OCCO2)NCCc1nnc2n1CCC2	-2.17	24.3	22.3	-3.07	3.87	-7.62	10.8	2.82	4.43	18.5	-9.97
CN(Cc1nccn1CC(F)(F)F)C(=O)c1cccc(C#N)c1	-3.37	-2.63	6.05	3.82	-3.21	-4.73	3.74	-14.9	3.19	5.2	13.6
CC(C)n1ncc2cc(NC(=O)N3CCC(N4CCCC4)C3)cnc21 (configuration not stated)	-1.2	-5.41	-12.5	7.73	4.74	-5.73	12	3.87	-7.92	23.2	-5.17
Cc1cc(C)n(-c2cncc(NCCNC(=O)C(C)C)n2)n1	-6.42	8.11	-5.29	-1.97	-3.03	0.248	10.4	-9.83	4.3	6.17	-5.51
COc1cccc(CN2CCOC(Cn3nc(C)cc3C)C2)c1 (configuration not stated)	-1.25	2.7	25.1	-0.918	-4.88	1.67	18.2	-11.1	7.92	15.8	8.67
CC(NC(=O)N1CCCN(Cc2cccs2)CC1)c1cccnc1 (configuration not stated)	-0.761	18.4	-1.54	-0.0672	5.64	10.3	8.02	-11.5	5.39	21.9	-12
Cc1ccsc1C(=O)N1C[C@@H]2CN(Cc3ccoc3)CCO[C@@H]2C1	1.09	18.9	1.36	-11.6	5.18	9.87	12.7	-6.4	6.49	15.4	-1.54
CCOCC1CN(C(=O)c2cscn2)Cc2nnn(CC3CC3)c21 (configuration not stated)	-0.829	10.8	1.84	-5.91	0.88	4.14	18.4	-1.13	2.16	7.69	-1.63
CC(C)c1nnc2n1CCN(C(=O)c1ccc(OCC(N)=O)cc1)C2	-8.09	18.2	-2.69	-4.74	4.41	-1.9	9.62	4.02	6.67	11.8	-16.8
O=C(CCc1ccccn1)N1CCN(C(=O)CC2CCCCC2)CC1	-6.55	15.6	-6.12	-12.3	4.41	-5.68	10.9	4.51	5.71	18.8	-18.5
Cn1cc(CN2C[C@@H]3CN(Cc4ccoc4)CCO[C@@H]3C2)cn1	-1.93	7.79	7.44	0.861	-2.07	7.1	1.57	10.9	0	16.7	-4.4
O=C(CCCc1nnc(-c2ccccc2)o1)N1CCN(CCO)CC1	0.944	5.06	-13.1	8.28	-2.36	5.7	12.2	0.191	2.46	8.86	-6.47
Cc1ccc(F)c(-n2nnc(C(=O)O)c2-c2ccncc2)c1	-0.715	13.2	2.72	-1.83	-3.8	-2.37	22.7	-8.42	3.19	10.4	-1.85
CN(C)S(=O)(=O)N1C[C@@H](Oc2ccccn2)[C@H]2OCCC[C@H]21	-3.77	10.4	5.04	3.32	0.493	-3.23	8.7	24.1	-4.23	8.97	-11.1
CN1CCN(Cc2cn3c(n2)CN(C(=O)N2CCOCC2)CC3)CC1	-6.56	5.2	1.33	22.1	3.25	-5.52	0.499	-12.5	4.3	11.1	0.336
CCN1CCCC1CN(CCN(C)C)S(=O)(=O)c1ccc(C#N)cc1 (configuration not stated)	-3.88	5.48	-10.9	21.3	4.5	0.909	3.73	3.29	4.3	15	-5.33
O=C(NC[C@H]1OC[C@@H]2CCN(Cc3ccco3)C[C@@H]21)c1ccsc1	-1.93	8.22	-0.185	8.5	4.17	-9.58	11.2	-6.7	6.25	8.64	-1.63
NC(=O)N1CCC2(CC1)CN(c1ccsc1)C(=O)CO2	-5.13	10.7	4.87	0.623	-7.68	-3.96	-2.38	11	-3.19	-1.28	-2.23
CC(=O)N1CCN(C(=O)CN2CCc3c(ncn3C3CC3)C2)CC1	-0.513	19	-1.56	-4.08	1.33	5.38	17.5	11.7	1.04	5.06	-19.7
Cc1nc(CN2CCCN(CCOc3cccc(C#N)c3)CC2)no1	-0.969	13.2	-4.74	-2.13	-7.38	3.24	16.3	7.6	6.4	11.1	-9.28
CCCNC(=O)CNc1cc(C(=O)N2CCSCC2)ccc1C	-4.74	5.48	-4.24	9.22	8.73	-4.39	7.28	2.79	5.21	11.1	-9.2
Cc1cnn(CCNCCCOc2ccccc2)c1	1.02	-21.1	-5.54	5.86	3.27	1.08	6.85	-25	6.4	3.7	-0.782
